In the library only some 18% were active in any assay of this set; here they are far more common.
DT40 TDP1 no CPT: qHTS for Inhibitors of human tyrosyl-DNA phosphodiesterase 1 (TDP1): qHTS in cells in absence of CPT. DT40 Tdp1-/- hTDP1 cells, no CPT, ATP luminescence, 48 h. Potency, µM (series often up to 46.2 µM), for inactives: top-dose activity change, negative = growth inhibition, usual class: inhibitors. 420,000 compounds, 15% hits. AID 686978, 2013; note: nearly all actives have a fitted effect of over 55% in size
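Growth kinetics read by CellTiter-Glo luminescence after ≥48 hr at 37 °C. Cells: DT40 Tdp1-/- stably carrying human TDP1, 400 per well, compound exposure in the absence of CPT (DMSO vehicle).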
VDR inhibitor: inhibitors of human vitamin D receptor; P11473; VDR-SRC2-3 peptide fluorescence polarization, 2 h; Potency, µM, inactives show max response, negative = inhibition, usual class: inhibitors; 400,000 compounds, 0.93% hits
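Fluorescence polarization assay of small-molecule disruption of VDR binding to coregulator peptide SRC2-3. Compounds and controls pin-transferred, then read after 2 h incubation at ambient room temperature.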
KAT2A inh: GCN5L2 (KAT2A) acetyltransferase inhibition; Potency, µM (top dose mostly 58.9 µM), without a hit: at the highest dose activity change, negative = inhibition, actives largely listed as inhibitors; AID 504327; 390,000 compounds, 0.21% hits; GCN5L2 HAT assay, ThioGlo1 CoA-SH fluorescence; Q92830
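Fluorescence readout, Ex340nm/Em540nm: ThioGlo1 (50uM final) reacts with free CoA thiol released as 20nM GCN5L2 acetylates H3(1-25) peptide (75uM) using acetyl-CoA (70uM). Compound and enzyme sat 15 min beforehand; 20 min room-temperature reaction.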
TDP1 block: inhibitors of human tyrosyl-DNA phosphodiesterase TDP1; 350,000 compounds, 0.28% hits; Potency, µM (doses to about 130 µM), without a hit: top-dose activity change, negative = inhibition, usual class: inhibitors; recombinant TDP1, AlphaScreen DNA substrate cleavage; Q9NUW8; note: nearly all actives have a fitted effect of over 40% in size
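Signal: AlphaScreen proximity between streptavidin donor and anti-FITC acceptor beads on intact substrate. Reaction: Tdp1 1 nM, substrate 15 nM final, 5 min RT after 15 min compound preincubation.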
PLK1 PBD block: PLK1 (human) polo-box domain binding inhibition; Plk1 PBD binding of FITC phosphopeptide, fluorescence polarization; Potency, µM, inactives show max response, negative = inhibition, hits mostly inhibitors; AID 720504; P53350; 360,000 compounds, 2.8% hits; note: series mostly up to about 57 µM; nearly all actives have a fitted effect of over 65% in size
Target sequence (P53350 whole entry, looked up, the tested form may be a part): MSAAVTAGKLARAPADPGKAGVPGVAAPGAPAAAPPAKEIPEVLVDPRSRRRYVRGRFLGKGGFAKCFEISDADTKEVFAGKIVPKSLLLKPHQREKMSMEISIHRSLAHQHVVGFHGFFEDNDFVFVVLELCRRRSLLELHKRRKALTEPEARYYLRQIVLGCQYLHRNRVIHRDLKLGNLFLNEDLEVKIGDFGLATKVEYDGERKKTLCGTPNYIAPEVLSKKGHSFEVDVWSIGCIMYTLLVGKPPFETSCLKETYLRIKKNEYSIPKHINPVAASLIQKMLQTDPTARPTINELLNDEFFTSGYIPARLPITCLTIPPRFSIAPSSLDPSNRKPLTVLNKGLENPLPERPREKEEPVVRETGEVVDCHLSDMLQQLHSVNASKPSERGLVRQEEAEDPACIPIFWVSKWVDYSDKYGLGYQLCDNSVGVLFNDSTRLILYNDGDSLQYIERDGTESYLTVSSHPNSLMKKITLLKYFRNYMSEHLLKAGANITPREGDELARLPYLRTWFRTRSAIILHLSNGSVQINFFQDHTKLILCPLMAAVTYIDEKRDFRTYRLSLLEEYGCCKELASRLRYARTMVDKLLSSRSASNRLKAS
TDP1 cell CPT: DT40-hTDP1 cell growth loss with CPT; chicken DT40 Tdp1-/-;hTDP1 cells + 20 nM CPT, ATP luminescence, 48 h; 420,000 compounds, 12% hits; AID 686979; Potency, µM (doses to about 46.2 µM), without a hit: at the top dose activity change, negative = growth inhibition, hits mostly inhibitors; note: nearly all actives have a fitted effect of over 55% in size
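Chicken DT40 Tdp1-/- cells stably complemented with human TDP1 were seeded at 400 cells/well in medium containing 20 nM camptothecin, exposed to pin-transferred compounds, and grown at 37 °C for at least 48 hr. Viability was read as ATP luminescence.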
The depositor's hits bear a star; ? = inconclusive; / = no result given; [ ] = remark or other dose. Calls come from the whole dose curve; as a rule, active = well fitted curve in the direction sought with a large enough effect; inconclusive = small, poorly fitted or top-dose-only effect, or another doubt; inactive = no such curve, though single readings can be large; an effect the other way counts as inactive or inconclusive. % is set by controls: 0 for no effect and ±100 for the full control effect; potency is the fitted concentration of half-maximal effect.

SMILES	DT40 TDP1 no CPT	VDR inhibitor	KAT2A inh	TDP1 block	PLK1 PBD block	TDP1 cell CPT
NC(CSC(c1ccccc1)(c1ccccc1)c1ccccc1)C(=O)O (centres undefined)	5.2µM*	-14%	/	/	-18%	5.8µM*
Clc1ccccc1-c1cccc2nccn12	?	/	/	/	-1%	?
O=C(NC(=S)Nc1cccc(NC(=O)c2ccc(Cl)cc2Cl)c1)c1cccs1	?	-2%	0%	1%	-15%	?
CS(=O)(=O)c1ccc(Cl)c(NC(=O)CCl)c1	10µM*	5%	-13%	-5%	-14%	5.8µM*
O=C1S/C(=C\c2ccc(N3CCOCC3)o2)C(=O)N1Cc1ccc(F)cc1	?	?	?	2%	36%	?
COc1ccc(NC(=O)c2c(NC(=O)Cc3ccccc3)sc3c2CCCC3)cc1	-21%	-17%	-5%	/	/	-10%
COc1ccc(CCNC(=S)Nc2cc(C)cc(C)c2)cc1	23µM*	1%	-2%	6%	-11%	?
Cc1cccc(NC(=O)c2cc(=O)[nH]c3ccccc23)c1	-8%	-28%	-3%	/	-21%	9%
COc1ccc(N2CCN(C(=O)c3c4c(nc5ccccc35)C(=O)N(C3CCCCC3)C4)CC2)cc1	16µM*	13%	0%	7%	/	15µM*
O=C(CC12CC3CC(CC(C3)C1)C2)NC(=S)N1CCCCC1	?	-9%	?	-2%	-22%	-16%
CSCC[C@H](NC(=O)[C@@H]1CCCN1C(=O)[C@H](CCCN=C(N)N)NC(=O)[C@H](CC(C)C)NC(=O)[C@@H]1CCCN1C(=O)[C@@H](NC(=O)[C@@H](N)CCC(N)=O)C(C)C)C(=O)N[C@H](C(=O)N[C@@H](Cc1ccc(O)cc1)C(=O)N[C@@H](CCCCN)C(=O)O)[C@@H](C)O	/	-1%	5%	8%	/	/
CCCOc1cc(C)c(Cl)cc1S(=O)(=O)N(CC)CC	?	1%	0%	-12%[56.1 µM]	2%	18µM*
COc1cc(/C=C(\C(=O)O)c2ccc(S(=O)(=O)N3CCCC3)s2)ccc1OCCC(C)C	?	9%	/	/	-14%	23µM*
Nc1nc(CCl)nc(Nc2ccc3ccccc3c2)n1	15µM*	-10%	-9%	4%	-17%	12µM*
CCN1C=C(C(=O)c2ccccc2)C(=O)CC1	4%	-17%	/	/	-6%	-36%
COc1ccc(OC)c(S(=O)(=O)N2C(C)CCCC2C)c1 (centres undefined)	?	-1%	-5%	-1%	-28%	?
COCCn1c(C)c(C)c2c(NCCc3ccccc3)ncnc21	16µM*	-8%	-1%	/	-6%	23µM*
CCCCOc1ccccc1C(=O)N(Cc1sccc1C)C1CCS(=O)(=O)C1 (centres undefined)	21µM*	10%	1%	7%	/	?
COc1ccccc1-c1nn2c(C3COc4ccccc4O3)nnc2s1 (centres undefined)	?	71µM*	2%	1%	12µM*	?
Cc1ccc(-c2cn3cccc(C)c3n2)cc1NS(=O)(=O)c1ccccc1	16µM*	9%	-10%	-2%	/	26µM*
COC(=O)c1ccc(C(=O)Nc2ccc3nc(-c4ccncc4)[nH]c3c2)cc1	-12%	-6%	-6%	/	-2%	?
O=C(Nc1ccccc1)Nc1ccc(C(=O)N2CCCC2)cc1	12µM*	22%	-7%	3%	-13%	21µM*
Cc1ccc(NC(=O)c2ccc(NCCCN3CCC(C)CC3)c([N+](=O)[O-])c2)cc1F	8.2µM*	-1%	-2%	-1%	-28%	4.6µM*
Cc1ccc(NC(=O)Nc2cccnc2)cc1Cl	-6%	12%	-20%	/	-11%	?
COc1cc(OC)cc(C(=O)OCC(=O)NC2CCCCCCC2)c1	?	/	/	/	-15%	-26%
SMILES	DT40 TDP1 no CPT	VDR inhibitor	KAT2A inh	TDP1 block	PLK1 PBD block	TDP1 cell CPT
Cc1ccc(N(Cc2cccs2)C(=O)COc2cccc(C)c2)cc1	23µM*	12%	-9%	-6%	/	?
O=C(Cc1ccccc1)NCC(=O)N1CCC1	-3%	31%	-2%	-1%	-3%	23%
Cn1c(=O)n(C)c2cc3[nH]cnc3cc21	2%	-25%	52%	/	5%	-11%
CCN(C[C@H]1N[C@@](Cc2ccccc2)(C(=O)OC)[C@H]2C(=O)N(C)C(=O)[C@@H]12)S(=O)(=O)c1ccc(OC(F)(F)F)cc1	16µM*	7%	-8%	2%	2%	?
O=c1c2c3c(sc2ncn1/N=C/c1ccc(Br)o1)CCCC3	-15%	-4%	-2%	5%	-5%	-4%
COc1ccc(OC)c(Nc2nc(NCc3ccco3)c3ccccc3n2)c1	23µM*	15%	-2%	/	1%	?
CCOC(=O)c1c(C)c(C(=O)Nc2cc(F)ccc2F)c(C)n1C	10µM*	-14%	40%	3%	0%	18µM*
O=C(O)c1ccc(Nc2c3ccccc3nc3ccccc23)cc1	2.1µM*	8%	-23%	/	-1%	1.3µM*
CC1=C(c2ccc(C)cc2)S(=O)(=O)N(Cc2ccc(C(=O)Nc3ccccc3C)cc2)C1=O	8.2µM*	5%	-2%	8%	/	7.3µM*
COc1ccc(-n2nc(C(=O)NCCc3ccc(OC)c(OC)c3)c3c4ccccc4n(C)c3c2=O)cc1	15µM*	-6%	0%	2%	/	16µM*
O=C(CN1CCOCC1)NN=Cc1ccc([N+](=O)[O-])o1	?	/	/	/	-13%	21µM*
O=C(N/N=C/c1ccccc1)c1c(O)c2ccccc2[nH]c1=O	12µM*	-2%	34%	-1%	-11%	9.2µM*
C(=C\c1ccccc1)/CN1CCN(C(c2ccnc3ccccc23)c2nnnn2C2CCCCC2)CC1 (centres undefined)	18µM*	/	/	/	8%	23µM*
CCN1CCN(CNC(=O)c2cnccn2)CC1	0%	24%	-1%	9%	2%	18µM*
CCOC(=O)Cc1c(C)nc2c(-c3ccc(OC)cc3)c(C)nn2c1C	23µM*	0%	-3%	5%	-9%	?
OCCN1CCN(c2ncnc3sc(-c4ccccc4)cc23)CC1	15µM*	5%	-5%	2%	-18%	?
Cc1nc(CSc2ccc(Cl)cc2)cc(N2CCOCC2)n1	-24%	-4%	-2%	3%	?	-13%

Screening data as filed in PubChem BioAssay.
